This is a sample that favours compounds with a hit; in the whole collection about 1.6% have one here.
KCNQ2 block – blocks the rat KCNQ2 potassium channel | O88943 | CHO-K1 KCNQ2, FluxOR thallium flux, 20 min; active compounds read low | B-score at 10 µM | actives 1.1% (n = 310,000) | AID 2156;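 active means fluorescence ratio B-score at most minus 3 library SDs, with starting brightness B-score within 2 library SDs, cut at about -5.5 in these data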
KCNQ2 pot – potentiators of rat KCNQ2 potassium channel | CHO-K1 KCNQ2, FluxOR thallium flux fluorescence; active compounds read high | O88943 | B-score at 10 µM | actives 0.54% (n = 310,000);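 active means fluorescence ratio B-score at least 3 SD of library B-scores, with initial fluorescence B-score within 3 of them, cut at about 5.3 in these data; same plate scores as AID 2156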;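 further: B-score of peak minus minimum over baseline fluorescence ratio after K+ and Tl+ stimulus; positive B-score means potentiation of KCNQ2 with more thallium influx and brighter signal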
Kir21 conf inh – confirmation of mouse Kir2.1 potassium channel inhibitors; shares compounds with KCNQ2 pot; Kir2.1-expressing cells, FluxOR thallium flux fluorescence; active compounds read low; Tl flux remaining, % of negative control (active compounds read low), % at 10 µM; actives 41% (n = 2,300); AID 2032;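 active means Primary-screen hit whose thallium flux fell at least 3 control SD below untreated wells in both duplicates, with normal baseline fluorescence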;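 further: 0% = blank wells without stimulus and 100% = stimulated no-compound controls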
HEK293 Tl flux – alters thallium flux in parental HEK293 cells, Kir2.1 counter-screen; shares compounds with KCNQ2 pot; FluxOR thallium flux fluorescence; 0% = unstimulated blank wells; FluxOR signal as % of negative control (100 = no effect), % at 10 µM; actives 19% (n = 2,300);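 active means dye signal at least 3 control SD above or below untreated wells in both duplicates, raw fluorescence within 3, either direction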;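 further: percent is based on the flux ratio of peak minus minimum fluorescence over baseline F0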
CHO-K1 ctr – parental CHO-K1 activity in KCNQ2 potentiator counter-screen; activity increase over 3SD of controls, % at 10 µM; AID 2282; shares compounds with KCNQ2 pot; actives 43% (n = 1,200); parental CHO-K1 cells, FluxOR thallium flux fluorescence; zero = vehicle mean+3SD, 100% = vehicle-minus-blank window;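 active means signal rise of at least 3 SD above the untreated control mean, in both duplicate wells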;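 further: counter screen of KCNQ2 potentiator hits so any rise reflects channel-independent effects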
KCNQ1 sel pot – selectivity of KCNQ2 potentiators: effect on human KCNQ1; shares compounds with KCNQ2 pot; CHO KCNQ1 stable, FluxOR thallium flux fluorescence; beyond 3SD, as % of vehicle-control signal; AID 2283; actives 28% (n = 1,200); activation over 3SD threshold, % at 10 µM;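 active means fluorescence ratio rise of at least 3 SD of vehicle wells above their mean, in both replicate wells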;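 further: 0% = vehicle mean plus 3 SD and 100% = vehicle minus unstimulated blank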
Target sequence (P51787 whole entry, looked up): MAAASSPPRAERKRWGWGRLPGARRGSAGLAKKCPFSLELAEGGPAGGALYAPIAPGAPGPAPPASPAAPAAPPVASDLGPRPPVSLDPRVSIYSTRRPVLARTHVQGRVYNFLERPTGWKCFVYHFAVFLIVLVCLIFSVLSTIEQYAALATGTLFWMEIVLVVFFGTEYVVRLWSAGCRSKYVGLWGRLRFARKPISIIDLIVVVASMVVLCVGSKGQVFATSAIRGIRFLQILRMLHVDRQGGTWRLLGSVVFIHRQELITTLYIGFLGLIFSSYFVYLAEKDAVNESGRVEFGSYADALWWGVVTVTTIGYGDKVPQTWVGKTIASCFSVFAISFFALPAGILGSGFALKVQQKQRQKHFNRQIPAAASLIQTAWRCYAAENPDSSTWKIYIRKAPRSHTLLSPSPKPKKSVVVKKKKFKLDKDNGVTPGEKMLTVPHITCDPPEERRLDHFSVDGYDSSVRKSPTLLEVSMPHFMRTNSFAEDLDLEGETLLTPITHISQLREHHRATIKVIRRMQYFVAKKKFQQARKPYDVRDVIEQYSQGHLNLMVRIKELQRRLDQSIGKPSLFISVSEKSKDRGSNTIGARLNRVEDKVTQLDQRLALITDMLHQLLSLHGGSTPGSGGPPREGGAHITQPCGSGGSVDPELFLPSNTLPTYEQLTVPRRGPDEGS
KCNQ2 pot confirm – rat KCNQ2 channel potentiator confirmation. actives 68% (n = 1,200). shares compounds with KCNQ2 pot. potentiation, less the hit threshold, % at 10 µM. CHO-KCNQ2 cells, FluxOR thallium flux fluorescence;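 active means fluorescence ratio rising 3 SD or more over the vehicle control mean in both replicates, plus primary screen hit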;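 further: peak minus minimum thallium fluorescence divided by baseline after K/Tl stimulus; 0% = vehicle mean plus 3 SD and 100% = vehicle minus unstimulated blank difference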
Kir21 spec – selectivity of KCNQ2 potentiators: effect on mouse Kir2.1; HEK293 Kir2.1, FluxOR thallium flux fluorescence; activity over 3SD threshold, % at 10 µM; shares compounds with KCNQ2 pot; actives 2% (n = 1,200); AID 2345;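 active means fluorescence ratio rise of at least 3 SD above the vehicle-control mean, seen in both replicates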;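 further: 0% = vehicle mean plus 3 SD and 100% = vehicle minus no-stimulus blank window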
KCNQ2 W236L pot – KCNQ2 potentiators acting on retigabine-insensitive rat KCNQ2 W236L mutant | actives 10% (n = 940) | current increase over 3SD of negative controls (%), active compounds read high, % at 25 µM | CHO KCNQ2-W236L, automated patch clamp current | shares compounds with KCNQ2 pot;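 active means current increase at least 3 SD of the untreated controls above them in both duplicate recordings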
* hit, by the source's call; i = inactive; nt = no result shown.

SMILES	KCNQ2 block	KCNQ2 pot	Kir21 conf inh	HEK293 Tl flux	others
Clc1ccc(SCc2nc3ccccc3[nH]2)cc1	i	nt	nt	nt
O=C(NC1(O)C(=O)c2ccccc2C1=O)c1ccc(C(F)(F)F)cc1	i	nt	nt	nt
CC(C)(C)n1nnnc1C(c1cccnc1)N1CCN(c2cccc(C(F)(F)F)c2)CC1 (configuration not stated)	i	1.6	nt	nt
O=C(NCC(c1ccc(F)cc1)N1CCOCC1)c1cc(F)c(F)c(F)c1F (configuration not stated)	i	nt	nt	nt
Cc1occc1C(=O)Nc1ccc2c(c1)OCCO2	i	1.3	nt	nt
CCc1ccc(C(=O)Nn2c(C)nc3ccccc3c2=O)cc1	i	1.4	nt	nt
COc1ccccc1N(CC(=O)Nc1ccc2c(c1)OCCO2)S(=O)(=O)c1ccc(C)cc1	i	0.83	nt	nt
COc1ccc(NC(=O)C2CCCN(c3nn4c(=O)cc(C)nc4s3)C2)c(OC)c1 (configuration not stated)	i	nt	nt	nt
Cc1nn(-c2ccccc2)c(Cl)c1/C=C1\SC(=S)NC1=O	i	13*	i	412%*	CHO-K1 ctr=-1;KCNQ1 sel pot=-14;KCNQ2 pot confirm=215*;Kir21 spec=-13;KCNQ2 W236L pot=i
CCn1c(COc2ccc(C)cc2)nnc1SCc1ccc(C#N)cc1	i	nt	68%*	i
CCc1cc(C(=O)O)c(NC(=O)C(c2ccccc2)c2ccccc2)s1	i	1.3	nt	nt
Cc1ccc(CNCCC2=CCCCC2)cc1	i	0.75	38%*	68%*
O=C1CN=C(Nc2ccccc2Cl)N1Cc1ccc2c(c1)OCO2	i	nt	nt	nt
CCOc1cc(CN2CCN(c3ncccn3)CC2)ccc1OC	i	nt	nt	nt
O=C(Nc1cc(Br)c(O)c(Br)c1)c1cccc(NC(=O)c2ccco2)c1	i	2.8	nt	nt
O=C(CN(Cc1ccccc1)C(=O)c1cc2c(s1)CCC2)NCc1cccs1	i	nt	nt	nt
COc1ccc(C2=C(C)C(N3CCN(C(=O)c4ccco4)CC3)=NS2(=O)=O)cc1	i	0.97	nt	nt
CCN(/C=N/c1sc2c(c1C#N)CCCCC2)CC	i	nt	nt	nt
COc1ccc(CCNC(=O)c2ccccc2N(C)S(=O)(=O)c2ccccc2)cc1	i	0.14	nt	nt
CCOC(=O)Cn1c(=N)n(CCOc2ccc3ccccc3c2)c2ccccc21	i	nt	28%*	i
C/C(N)=C(/C#N)C(=O)COC(=O)c1ccc(NC(N)=O)cc1	i	0.32	nt	nt
Cc1cc(OCCOCCNCc2ccccc2)ccc1C(C)C	i	2.2	22%*	i
CCC(C)N1CCNCC1 (configuration not stated)	i	nt	nt	nt
CCCCN(CCCC)C(=S)N/N=C/c1c(C)[nH]n(-c2ccccc2)c1=O	i	6.7*	i	i	CHO-K1 ctr=0.0*;KCNQ1 sel pot=-27;KCNQ2 pot confirm=-30;Kir21 spec=-24
CCN1C(=O)C(CC(=O)Nc2ccc(OC)cc2)N(CCCN2CCN(c3ccc(OC)cc3)CC2)C1=S (configuration not stated)	i	nt	nt	nt
SMILES	KCNQ2 block	KCNQ2 pot	Kir21 conf inh	HEK293 Tl flux	others
C=CCn1c(=S)[nH]c2ccc(Br)cc2c1=O	i	5.9*	i	i	CHO-K1 ctr=-9;KCNQ1 sel pot=-38;KCNQ2 pot confirm=-5;Kir21 spec=-36;KCNQ2 W236L pot=i
CCN(CC)c1ccc(C(=O)NC(=S)Nc2cc(S(=O)(=O)N3CCOCC3)ccc2-n2cncn2)cc1	i	0.01	nt	nt
Cc1[nH]n(-c2ccccc2)c(=O)c1/C=N/NC(=O)C(C)C	i	nt	nt	nt
CC(=O)N1CCN(c2ccccc2NC(=O)COc2cc(C)cc(C)c2)CC1	i	nt	nt	nt
CC[n+]1c(/C=C/c2ccc(OC(C)=O)c(OC)c2)ccc2ccccc21	i	nt	nt	nt
O=C(N/N=C/c1ccc([N+](=O)[O-])cc1)c1cccnc1	i	nt	nt	nt
O=C(COc1ccc2ccccc2c1Br)N1CCCCC1	i	13*	i	i	CHO-K1 ctr=-2;KCNQ1 sel pot=-25;KCNQ2 pot confirm=30*;Kir21 spec=-35;KCNQ2 W236L pot=i
Cc1ccccc1NC(=O)CN1C(=O)S/C(=C/c2cccnc2)C1=O	i	nt	nt	nt
COc1ccc(/C(C)=N/NC(=O)c2ccccc2OCc2ccccc2)c(OC)c1	i	nt	nt	nt
CC(=O)c1c(CSc2ccccc2)oc2ccc(O)c(CN(C)C)c12	i	nt	38%*	64%*
COc1ccc(CC(=O)Nc2ccccc2N2CCCC2)cc1	i	0.91	62%*	i
CCCCSCCCNC(=O)Nc1cccc(OC)c1	i	8.6*	i	i	CHO-K1 ctr=-14;KCNQ1 sel pot=-16;KCNQ2 pot confirm=15*;Kir21 spec=-36;KCNQ2 W236L pot=i
COc1ccc(C[C@H]2CN3C(=NC[C@@H]3Cc3ccccc3)N2C[C@H](C)NC(=O)CCC2CCCCC2)cc1	i	nt	38%*	i
COc1ccc2nc(NC(=S)NC(=O)c3ccco3)sc2c1	i	13*	i	i	CHO-K1 ctr=3.0*;KCNQ1 sel pot=2.4*;KCNQ2 pot confirm=6.4*;Kir21 spec=-28;KCNQ2 W236L pot=i
COC(=O)c1cn(NC(=O)Cc2cccc(C(F)(F)F)c2)c(=O)c2ccccc12	i	3.5	nt	nt
CC(C)(C)c1ccccc1OCCCCCn1ccnc1	-6.1*	-6.1	39%*	i

Compound activity from PubChem BioAssay.
